In PubChem BioAssay AID651678 (Sanford-Burnham Center for Chemical Genomics, 2012):
This is one part of the list. No stated cut-off is given here; in the data, active means inhibition mostly above about 35% (no sharp cut-off); inactive means mostly below about 32%.

What follows are compounds tested against Sentrin-specific protease 1 (Homo sapiens) (UniProt Q9P0U3) (assay: retest of SENP1 SUMO protease blockers – biochemical, FRET endpoint, single concentration, confirmation (AID 651678;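 further: 0% = enzyme with DMSO and 100% = no enzyme control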)). Conditions: recombinant SENP1, CyPet-SUMO1-YPet FRET cleavage; at 10 µM; stronger effect = higher value.
Sequence of Sentrin-specific protease 1 (Homo sapiens) (Q9P0U3 419-644 limits assumed): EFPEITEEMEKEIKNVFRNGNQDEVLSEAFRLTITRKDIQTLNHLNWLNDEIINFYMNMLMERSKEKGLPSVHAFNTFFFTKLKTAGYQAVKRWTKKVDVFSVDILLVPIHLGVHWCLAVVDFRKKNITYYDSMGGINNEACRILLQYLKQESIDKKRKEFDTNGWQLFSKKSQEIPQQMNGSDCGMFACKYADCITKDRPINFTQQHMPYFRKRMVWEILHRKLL

inhibition, inactive:
Cc1cc(C(=O)N/N=C/c2ccc(N3CCOCC3)cc2)c(C)o1 29.1%, CCN(CC)S(=O)(=O)c1cc([N+](=O)[O-])ccc1N=Nc1c(O)n(C)c2ccccc12 10.5%, Cn1c(-c2sc3cc(C(F)(F)F)cnc3c2-c2ccccc2)n[nH]c1=S -1.85%, O=[N+]([O-])c1ccc(N=NNc2ccc([N+](=O)[O-])cc2)cc1 20.1%, O=C(NC(=O)c1ccccc1)Nc1ccccc1O 0.15%, COc1ccc(OC)c(C2C3=C(N=c4s/c(=C\c5cccc(O)c5)c(=O)n42)c2ccccc2CC3)c1 (stereo unspecified) 35.7%
